Bim-Mcl-1: human Bim-Mcl-1 interaction inhibition | inhibition, % at 10 µM | 0.1% of 190,000 active | Bead-based flow cytometry, Bim peptide-Mcl-1 binding | Q07820; in the data active = inhibition above about 40%;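 also: 0% = no compound tracer wells and 100% = peptide blocker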
Target sequence (Q07820 whole entry, looked up): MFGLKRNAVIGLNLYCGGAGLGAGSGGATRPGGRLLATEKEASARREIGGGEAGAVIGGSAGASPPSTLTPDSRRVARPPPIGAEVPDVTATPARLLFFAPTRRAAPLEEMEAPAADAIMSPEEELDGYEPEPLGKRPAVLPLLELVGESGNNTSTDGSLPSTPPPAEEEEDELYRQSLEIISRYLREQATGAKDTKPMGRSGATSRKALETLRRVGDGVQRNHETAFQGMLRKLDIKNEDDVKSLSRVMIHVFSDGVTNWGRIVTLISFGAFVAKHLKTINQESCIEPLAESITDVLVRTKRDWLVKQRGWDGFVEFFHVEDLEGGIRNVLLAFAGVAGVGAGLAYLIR
NCF1 inh: blocks human p47phox regulatory protein of NADPH oxidases; p47phox/p22phox peptide binding, fluorescence polarization, 2 h; inhibition, % at 24.7 µM; 0.53% of 220,000 active; AID 1274;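 also: 0% = p47phox with labelled peptide and 100% = labelled peptide alone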
Mcl1-Noxa inh: disrupts binding of human Mcl-1 to Noxa peptide; TR-FRET Mcl-1/Noxa peptide binding, 2 h; inhibition, % at 21.7 µM; 1.5% of 220,000 active; AID 1022;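 active = compounds that cut the protein-peptide binding signal by more than 50% relative to plate controls in a single-dose test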;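 also: His-tagged Mcl-1 with rhodamine Noxa BH3 peptide and terbium anti-His antibody; 0% = Mcl-1 plus Noxa peptide wells and 100% = peptide-only wells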
14-3-3 Bad inh: disrupts binding of bovine 14-3-3 zeta to phospho-Bad peptide; TR-FRET 14-3-3zeta/Dy647-pBad peptide displacement, 1 h; inhibition, % at 21.7 µM; 0.71% of 220,000 active; AID 781;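 active = inhibition above about 70%, limit read from the data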;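 also: 0% = full 14-3-3 plus peptide FRET controls and 100% = background without 14-3-3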
Target sequence (P63103 whole entry, looked up): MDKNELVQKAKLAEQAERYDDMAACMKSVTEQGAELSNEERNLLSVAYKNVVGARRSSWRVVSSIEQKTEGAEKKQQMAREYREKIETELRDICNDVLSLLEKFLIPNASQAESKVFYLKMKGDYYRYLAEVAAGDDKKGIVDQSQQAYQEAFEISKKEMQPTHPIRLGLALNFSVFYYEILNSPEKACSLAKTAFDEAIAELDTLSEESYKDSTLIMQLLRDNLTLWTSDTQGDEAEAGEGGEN
eIF4E-4G inh: blocks eIF4E binding to eIF4G; TR-FRET eIF4E-eIF4GI(517-606) binding, 2 h; inhibition, % at 21.7 µM; 0.37% of 220,000 active; AID 782;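 also: 0% = full FRET control wells and 100% = background wells lacking eIF4GI fragment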
Mcl1 Bid PPI: disrupts binding of human Mcl-1 to Bid peptide | TR-FRET Mcl-1/Bid-Dy647 peptide binding, 1536-well | Q07820 | AID 1021 | inhibition, % at 21.7 µM | 0.97% of 220,000 active;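 active = compounds that cut the binding signal by more than half at the single screening dose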;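 also: His-tagged Mcl-1 with europium anti-His antibody binding Bid BH3 peptide; 0% = Mcl-1 plus peptide wells and 100% = peptide-only wells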
Starred values were filed as active, the others as inactive; . = not tested or not shown; + = active, no number; [ ] = remark or other dose. Hits are enriched below; roughly 3.3% of the tested compounds scored in any of these assays.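 The calls were made as follows, unless noted: active = inhibition above about 30% (limit read from the data); inactive = the rest.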

SMILES	Bim-Mcl-1	NCF1 inh	Mcl1-Noxa inh	14-3-3 Bad inh	eIF4E-4G inh	Mcl1 Bid PPI
C=CCN1C(=O)SC(Cc2cccc(OC)c2O)C1=O (centres undefined)	0	4	7	-5	-2	-7
Cc1ccc2c(c1)C1CCCC3C1N2CC(=O)N3Cc1ccccc1 (centres undefined)	-3	-20	51*	-15	-6	-55
O=S1(=O)c2ccccc2N=NN1Cc1ccc(Cl)c(Cl)c1	-3	15	77*	45	1	48
Cc1ccc(OCc2ccc(C(=O)Nc3ccc(S(N)(=O)=O)cc3)o2)cc1	-2	1	-9	-7	-1	-12
O=C(O)CCCNc1ccc([N+](=O)[O-])c(NCCCC(=O)O)n1	1	-13	20	1	-1	-18
CN1CCN(c2cc(-c3ccccc3)nc3cc(-c4ccc(F)cc4)nn23)CC1	0	-18	52*	-11	2	6
O=S(=O)(c1ccccc1)N1CCN(Cc2ccccc2C(F)(F)F)CC1	0	-5	17	79*	-6	83*
CCn1c(C)cc(/C=C2\NC(=O)N(CC(=O)Nc3cccc(C)c3)C2=O)c1C	0	6	33	66	-10	33
COc1ccc(C2=CSC3=NCCN23)cc1F	-2	7	16	0	38*[fluorescence artefact?]	-49
COc1ccccc1CNC(=O)C(NS(=O)(=O)c1cccc2nsnc12)C(C)C (centres undefined)	.	1	31	5	-2	5
Cc1ccc(C(=O)NCC(=O)N/N=C/c2cccs2)cc1C	-27	0	8	-7	-2	-13
C=CCn1c(SCC(=O)c2[nH]c(C)c(C(=O)OCC)c2C)nc2scc(-c3ccc(OC)c(OC)c3)c2c1=O	6	14	50	82*	13	84*
Cc1nc2cc(C(F)(F)F)ccc2n1C	-1	-1	-12	-5	0	-15
O=C(Nc1ccccc1)c1snc2c(=O)[nH]cnc12	16	-7	-2	2	0	-4
O=C(CC1S/C(=N/N=C/c2c[nH]c3ccccc23)NC1=O)Nc1ccccc1 (centres undefined)	-3	6	61*	-8	3	56*
CCN(CC)C(=O)Cn1c(=O)n(-c2ccc(CC(=O)NCc3ccccc3)cc2)c(=O)c2sccc21	0	-9	1	-10	-2	-3
Cc1cc(=O)oc2cc(NC(=O)c3cc([N+](=O)[O-])ccc3N3CCOCC3)ccc12	1	-4	15	-8	1	-26
Fc1cccc(Cl)c1CNc1ccc(N2CCCC2)cc1	16	3	72*	27	35*	-40
CC(Cc1c[nH]c2ccccc12)C(=O)O (centres undefined)	2	-2	57*	52	10	-72
CC(=O)c1cccc(NC(=O)C(=O)Nc2cccc3ccccc23)c1	-6	2	-6	-2	-3	-28
CCNc1nc(NCC)nc(C(=O)Nc2ccccc2)n1	-2	-61	65*	-12	8	-48
CCc1nc(Nc2ccc3c(c2)OCO3)c2oc3ccccc3c2n1	0	-9	35	70*[fluorescence artefact?]	-2	0
COc1ccc(C(=O)OC(C)CN2CCN(C)CC2)cc1OC (centres undefined)	-1	-3	17	89*	2	42
CCc1nnc(NC(=O)CSc2nnc(-c3ccco3)n2C)s1	-1	-6	7	8	-2	-1
O=c1[nH]c(CN2CCN(S(=O)(=O)/C=C/c3ccccc3)CC2)nc2cc(Cl)ccc12	.	-46	13	-2	6	-5
SMILES	Bim-Mcl-1	NCF1 inh	Mcl1-Noxa inh	14-3-3 Bad inh	eIF4E-4G inh	Mcl1 Bid PPI
CCOc1ccc(NC(=O)c2ccc(OC)cc2)cc1	-2	0	8	22	7	-6
COc1ccc(C(=O)Nc2nc3cc4c(cc3s2)OCO4)c(OC)c1	.	-5	52*	19	3	51*
Cc1nc2ccccc2n2c(O)c(CC(=O)O)cc12	-1	35*	17	-2	2	-29
CC(=O)Nc1cccc(C(=O)/C=C/c2ccc(/C=C/C(=O)c3cccc(NC(C)=O)c3)cc2)c1	-5	12	45	30	13	59*
CCOC(=O)c1c(C)[nH]c(C(=O)CSc2nnc(-c3ccncc3)n2CC)c1C	-1	-18	2	6	1	11
CS(=O)(=O)N1CCN(c2ccc(NC(=O)c3ccccc3)cc2)CC1	0	-7	13	-8	3	-28
CCOC(=O)c1c(-c2cccc([N+](=O)[O-])c2)csc1NC(=O)CCCOc1ccccc1	-8	-29	9	5	76*	-2
COc1cccc(C(=O)N(Cc2ccccc2)Cc2cc3cc4c(cc3[nH]c2=O)OCCO4)c1	-1	-2	10	6	3	-17
COC(=O)c1ccccc1NC(=O)COC(=O)c1ccco1	0	1	20	8	0	-12
Cc1nc(S/C(=C\c2ccc(OCc3ccccc3Cl)cc2)C(=O)O)n[nH]1	-3	0	-27	5	-6	-36
O=C(CSc1ccc2ccccc2n1)Nc1nsc(-c2ccc(Cl)cc2)n1	-270	19	19	52	6	61*
Cc1ccc(C(O)(C(=O)NNS(=O)(=O)c2ccc(C)cc2)c2ccc(C)cc2)cc1	-9	-17	8	-11	-1	-10
O=C(CC1S/C(=N/N=C/c2ccco2)NC1=O)Nc1ccccc1 (centres undefined)	-1	-5	18	-13	2	-31
O=C(N/N=C/c1ccc([N+](=O)[O-])cc1)c1ccc(COc2ccccc2-c2ccccc2)cc1	-2	-6	-4	-4	3	-1
O=C(CSc1nccn1-c1ncc(C(F)(F)F)cc1Cl)c1ccc(Br)cc1	-3	-15	-23	-2	-3	-30
Cc1cccc(-c2nc3ccccc3c3nncn23)c1	0	7	3	6	0	-9
CCOc1ncccc1C(=O)OCC(=O)Nc1c(C)cccc1C	0	3	-2	2	8	-10
CCOc1ccccc1N/C(=C(/C(Cl)=C(Cl)Cl)[N+](=O)[O-])n1cncn1	-3	3	42	74*	-5	61*
Oc1c(Cl)cc(Cl)cc1Sc1cc(Cl)cc(Cl)c1O	1	-19	117*	79*	23	99*
O=C1/C(=C\c2ccco2)NC(=S)N1c1ccccc1	3	-18	58*	1	3	-31
Cc1cc(C)c(-c2cc(NC(=O)COC(=O)c3ccc(CO)cc3)n(-c3ccccc3)n2)cc1C	-3	+	-12	-3	-3	6
CCOC(=O)c1c(CN2CCN(C)CC2)oc2ccc(O)cc12	-1	-4	20	75*	-1	21
Cc1ccc2[nH]c(=O)c(-c3nc4cc(C)ccn4c3NCc3ccco3)cc2c1	0	3	60*	63	-8	80*
C=CCSC1=N/C(=C\C=C\c2ccco2)C(=O)S1	-6	-3	76*	10	8	32
OCCNc1nc(N2CCN(Cc3ccccc3)CC2)nc2ccccc12	4	-17	46	80*	-2	22
